Bioassay records as filed in PubChem.
DT40 TDP1 no CPT – qHTS for Inhibitors of human tyrosyl-DNA phosphodiesterase 1 (TDP1): qHTS in cells in absence of CPT; DT40 Tdp1-/- hTDP1 cells, no CPT, ATP luminescence, 48 h; Potency, µM (highest dose often 46.2 µM), usual class: inhibitors; hit rate 15% among 420,000; also: nearly all actives have a fitted effect of over 55% in size
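No-CPT arm: Tdp1-/-;hTDP1 DT40 cells (400/well) plus compounds, incubated ≥48 hr at 37 °C. Readout CellTiter-Glo luminescence.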
DT40 TDP1 CPT – DT40-hTDP1 cell growth loss with CPT. hit rate 12% among 420,000. AID 686979. Potency, µM (titrated, usually from 46.2 µM), actives largely listed as inhibitors. chicken DT40 Tdp1-/-;hTDP1 cells + 20 nM CPT, ATP luminescence, 48 h; also: nearly all actives have a fitted effect of over 55% in size
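Chicken DT40 Tdp1-/- cells complemented with human TDP1, 400 cells/well, exposed to compounds plus 20 nM camptothecin for at least 48 h at 37 C; viability read as ATP content by CellTiter-Glo luminescence.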
HT1080NT lethal – kills 2HG-producing HT-1080-NT fibrosarcoma cells. Potency, µM (top dose mostly 46.1 µM), most hits filed as cytotoxic. hit rate 1.6% among 360,000. HT-1080-NT fibrosarcoma viability, CellTiter-Glo ATP luminescence, 48 h;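 also: NT is the 2HG producing partner of a matched IDH1 knockdown line; nearly all actives have a fitted effect of over 55% in size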
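Toxicity toward the 2HG-producing NT line was scored as %Activity, normalised to DMSO and no-cell wells, from CellTiter-Glo luminescence after 48 hours' treatment.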
IL1B secr inh – inflammasome signaling inhibition, IL-1 beta readout | THP-1 LPS/ATP IL-1B secretion, AlphaLISA, 16 h; active compounds read low | activity change, % at 57.5 µM | hit rate 4.7% among 360,000 | AID 743279; in the data active = activity change below about -50%; inconclusive = mostly about -30% to -49%
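THP-1 cells pretreated 1 hr with compounds (up to 57.5 uM final), then stimulated with LPS (250 ng/mL final) plus ATP (1.25 mM final); secreted IL-1B measured by AlphaLISA after 16 hr, decreased signal indicating inhibition.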
HT1080 IDH1KD tx – toxicity to HT-1080 IDH1 knockdown cells (counter line). HT-1080 IDH1 knockdown viability, ATP luminescence, 48 h. Potency, µM (titrated, usually from 46.1 µM), usual class: cytotoxic. hit rate 2% among 360,000
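Using the IDH1-knockdown HT-1080 line run in the same batch and compound series as the NT line, viability after 48 h at 37 °C was determined by CellTiter-Glo luminescence and expressed as % activity.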
Large screens that a line does not name were inactive. The list is not random: actives were taken first. Their share in the collection is about 19%. Unless noted, calls follow the shape of the dose curve; as a rule, active = well fitted curve in the direction sought with a large enough effect; inconclusive = small, poorly fitted or top-dose-only effect, or another doubt; inactive = no such curve, though single readings can be large; an effect the other way counts as inactive or inconclusive.

COc1ccc(-c2nc(NC(=O)c3ccc(OCC(=O)Nc4ccc(F)cc4)c(OC)c3)sc2C)cc1	DT40 TDP1 no CPT 18.4µM, DT40 TDP1 CPT inconclusive, HT1080NT lethal 18.4µM, HT1080 IDH1KD tx 16.4µM
CCC1CN(C(=O)N2CCC(C(=O)NCc3ccc(F)cc3)CC2)c2ccccc2O1 (stereo not drawn)	none
Cc1ccc(-n2cc(CNCCc3cscn3)c(-c3ccc(F)cc3)n2)cc1	DT40 TDP1 no CPT 23.1µM, DT40 TDP1 CPT inconclusive, HT1080NT lethal 20.6µM, IL1B secr inh -94.2, HT1080 IDH1KD tx 20.6µM
COc1ccc(-n2cc(-c3ccc(OC(F)F)cc3)[n+]3c2CCCCC3)cc1	DT40 TDP1 no CPT 0.82µM, DT40 TDP1 CPT 1.3µM, IL1B secr inh inconclusive
CC1(C)CC2(CC(c3ccc(F)cc3)c3ccc(O)cc3O2)NC(=S)N1 (stereo not drawn)	DT40 TDP1 no CPT inconclusive, DT40 TDP1 CPT inconclusive
CCC(CC)C1C(C#N)=C(N)Oc2n[nH]c(C)c21 (stereo not drawn)	DT40 TDP1 no CPT 16µM, DT40 TDP1 CPT 18µM, HT1080NT lethal 11µM, IL1B secr inh -88, HT1080 IDH1KD tx 11µM
Cc1cc(C)c(OCCN(C)C)c(Cl)c1	none
CCc1nc2ccc(C(=O)N(C)Cc3ccco3)cn2c1N(CC)Cc1cccc(Br)c1	DT40 TDP1 no CPT 13µM, DT40 TDP1 CPT 12µM, HT1080NT lethal inconclusive
O=C(NCc1ccccc1Cl)C(=O)NCC(c1cccs1)S(=O)(=O)c1cccs1 (stereo not drawn)	DT40 TDP1 no CPT 18µM, DT40 TDP1 CPT inconclusive (no result: HT1080NT lethal, IL1B secr inh, HT1080 IDH1KD tx)
CCc1cc2c(NCC(=O)O)ncnc2s1	DT40 TDP1 no CPT inconclusive
CC(=O)Nc1c2c(nn1-c1ccc(F)cc1)CSC2	none
O=C(Cc1ccc([N+](=O)[O-])cc1)Nc1cccc(C(F)(F)F)c1	DT40 TDP1 no CPT inconclusive, DT40 TDP1 CPT inconclusive
CC(C)(C)N1CC(C(=O)Nc2cccc(Cl)c2Cl)CC1=O (stereo not drawn)	IL1B secr inh -69
COC(=O)c1ccc(NC(=O)CC2C(=O)N(c3cccc(F)c3)C(=O)N2CC(C)C)cc1 (stereo not drawn)	DT40 TDP1 no CPT 13µM, DT40 TDP1 CPT 21µM (no result: HT1080NT lethal, IL1B secr inh, HT1080 IDH1KD tx)
Cc1ccc(S(=O)(=O)CCC(=O)Nc2nccs2)cc1	DT40 TDP1 no CPT inconclusive
Clc1ccc(-c2cn(-c3ccccc3)c3[n+]2CCS3)cc1	DT40 TDP1 no CPT 6.5µM, DT40 TDP1 CPT inconclusive, IL1B secr inh -51
Clc1ccc2c(NCCNC3CCCCC3)ccnc2c1	DT40 TDP1 no CPT 15µM, DT40 TDP1 CPT 16µM, HT1080NT lethal 15µM, IL1B secr inh -95, HT1080 IDH1KD tx 21µM
COc1ccc(C)cc1NC(=O)Cc1csc(NC(=O)Nc2ccccc2OC)n1	DT40 TDP1 no CPT 16µM, DT40 TDP1 CPT inconclusive
CN(CCC#N)C(=S)NC(=O)c1ccc(S(=O)(=O)N2CCOCC2)cc1	none
Cc1cccc2c1Sc1ccc(Cl)cc1CC2N1CCNCC1 (stereo not drawn)	DT40 TDP1 no CPT 18µM, DT40 TDP1 CPT 16µM, HT1080NT lethal 23µM, IL1B secr inh -99, HT1080 IDH1KD tx inconclusive
CCN(C(=O)CSc1ncn[nH]1)C1CCCCC1	none
COc1ccccc1/C=C/C=N/n1c(-c2ccc(C)cc2)n[nH]c1=S	DT40 TDP1 no CPT inconclusive, DT40 TDP1 CPT inconclusive
CCOC(=O)c1ccc(NC(=O)c2nc[nH]c2C(=O)N[C@@H](CC(C)C)C(=O)OC(C)(C)C)cc1	DT40 TDP1 no CPT inconclusive, DT40 TDP1 CPT inconclusive
CN(CC(=O)Nc1ccc(Cl)cc1)c1ccc(S(=O)(=O)N2CCCCC2)cc1[N+](=O)[O-]	DT40 TDP1 no CPT inconclusive, DT40 TDP1 CPT 18.4µM, IL1B secr inh -60.6, HT1080 IDH1KD tx inconclusive
CC(C)CC(=O)OC1C(N2CCOCC2)c2c(ccc(/C=C/C(=O)N3CCOCC3)c2O)OC1(C)C (stereo not drawn)	DT40 TDP1 no CPT inconclusive, DT40 TDP1 CPT inconclusive
CCCCCCCCNC1=CC(=O)CC(C)(C)C1	DT40 TDP1 no CPT 16µM, DT40 TDP1 CPT inconclusive
O=C(N/N=C/c1cccn1-c1ccc([N+](=O)[O-])cc1)c1cccnc1	DT40 TDP1 no CPT 26µM, DT40 TDP1 CPT 13µM, HT1080 IDH1KD tx inconclusive
C[C@]12c3[nH]c4cc(-c5ccco5)ccc4c3CCN1C(=O)[C@@H](CC(=O)NCC13CC4CC(CC(C4)C1)C3)C[C@@H]2C(=O)N1CCCCC1	DT40 TDP1 no CPT 6.5µM, DT40 TDP1 CPT 5.2µM, IL1B secr inh inconclusive, HT1080 IDH1KD tx inconclusive
COc1ccc(C(C#N)c2cnccn2)cc1OC (stereo not drawn)	none
Cc1nn(C)c(C)c1NS(=O)(=O)c1ccc(N2CCCC2=O)cc1	DT40 TDP1 no CPT 16µM, DT40 TDP1 CPT 18µM, IL1B secr inh -57, HT1080 IDH1KD tx inconclusive
Cc1nnc2sc(SCC(=O)Nc3ccc(Cl)cc3)nn2c1=O	DT40 TDP1 no CPT inconclusive
COc1ccc(-c2cc(C(F)(F)F)nc(NCCc3ccccc3)n2)cc1OC	none (no result: HT1080NT lethal, IL1B secr inh, HT1080 IDH1KD tx)
O=C(C=Cc1ccccc1)Nc1ccccc1	IL1B secr inh -68.6
CC1CCN(CCCOc2ccc(Cl)cc2Br)CC1	DT40 TDP1 no CPT inconclusive, DT40 TDP1 CPT inconclusive, HT1080NT lethal inconclusive, HT1080 IDH1KD tx 23µM
O=C(NCC1COc2ccccc2O1)C1CCCN(S(=O)(=O)c2cccc3cccnc23)C1 (stereo not drawn)	DT40 TDP1 no CPT inconclusive, DT40 TDP1 CPT 20.6µM
Cc1nc2cc(-c3ccccc3)nn2c(C)c1CCC(=O)N1CCN(c2ccc(F)cc2)CC1	DT40 TDP1 no CPT 10µM, DT40 TDP1 CPT 23µM (no result: HT1080NT lethal, IL1B secr inh, HT1080 IDH1KD tx)
Cc1ccc(NC(=O)c2cc(S(=O)(=O)N3CCOCC3)ccc2Cl)cc1S(=O)(=O)N1CCOCC1	DT40 TDP1 no CPT inconclusive, DT40 TDP1 CPT inconclusive
CC(C)NC(=O)c1noc2cc([N+](=O)[O-])ccc12	none
Oc1[nH]c2ccccc2c1N=NC(=S)N1CCOCC1	DT40 TDP1 no CPT 1.46µM, DT40 TDP1 CPT 1.64µM, HT1080NT lethal inconclusive, HT1080 IDH1KD tx inconclusive
Cn1nc(-c2ccccc2)c(C(O)c2ccccc2C(F)(F)F)c1Cl (stereo not drawn)	none
COc1ccccc1C(=O)Nc1nnc2n1CCS2	none (no result: HT1080NT lethal, IL1B secr inh, HT1080 IDH1KD tx)
O=C(NCc1ccccc1Cl)c1c2c(nc3ccccc13)C(=O)N(C1CCCCC1)C2	DT40 TDP1 no CPT inconclusive, DT40 TDP1 CPT 18µM (no result: HT1080NT lethal, IL1B secr inh, HT1080 IDH1KD tx)
CC(=NN1CC(=O)NC1=O)c1ccc([N+](=O)[O-])o1	DT40 TDP1 no CPT 16µM, DT40 TDP1 CPT inconclusive, HT1080NT lethal inconclusive
COC(=O)c1nn(-c2ccccc2)c(Cl)c1/C=N/OCc1ccc(Cl)cc1Cl	DT40 TDP1 no CPT 29.1µM, DT40 TDP1 CPT 16.4µM
COc1cccc(OC)c1/C(O)=C(\C#N)c1nc2ccccc2[nH]1	DT40 TDP1 no CPT 13µM, DT40 TDP1 CPT inconclusive, HT1080NT lethal 17.8µM
Cc1ccc(-c2nc(CSc3nncn4c3cc3occc34)c(C)o2)cc1	DT40 TDP1 CPT inconclusive (no result: HT1080NT lethal, IL1B secr inh, HT1080 IDH1KD tx)
CCCOc1ccc(-c2nc(SCc3ccccc3)[nH]c(=O)c2C#N)cc1OC	DT40 TDP1 no CPT inconclusive, DT40 TDP1 CPT inconclusive
